Inconclusive results are not listed. Unmarked numbers belong to inactive results. The source made the active and inactive calls. Calls follow the shape of the dose curve; as a rule, active = well fitted inhibition curve with a large enough effect; inconclusive = small, poorly fitted or top-dose-only effect; inactive = flat fitted curve, though single readings scatter.
Potency is read from the fitted curve at half-maximal effect.

In the first test the test system is TAB165. The test is described as follows: qHTS profiling for inhibitors of Plasmodium falciparum proliferation (AID 504749). Also: nearly all actives have a fitted effect of over 60% in size.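 As to activity, negative = inhibition: 0% = DMSO vehicle and full inhibition = artemisinin control.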 To be noted: P. falciparum in erythrocytes, SYBR Green DNA, 72 h; series mostly up to 28.7 µM; activity, negative = inhibition: at the top concentration. Put shortly: (§1)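 Quantitative HTS: compounds pinned into medium, infected erythrocytes added (0.3% parasitemia, 2.5% hematocrit), 72 h culture at 37 C under 5% CO2. Saponin/Triton lysis with SYBR Green I, overnight RT, then fluorescence read.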
In general terms: qHTS replaces the single test concentration by a dilution series.
For `Cc1c(C)c2c(c(C)c1O)CC[C@@](C)(CCC[C@H](C)CCC[C@H](C)CCCC(C)C)O2`, the “activity, negative = inhibition” value is -3.5%.

As for `CCCCCCCCCCCC[n+]1ccc2ccccc2c1`, the Potency is 891 nM (active).

As to `O=C(O)c1cc(O)c2c(c1)[O][Bi][O]2`, the “activity, negative = inhibition” value was 3.05%.

Turning to `CCOc1ccc2c(c1)C(C)=CC(C)(C)N2`, the “activity, negative = inhibition” value was 7.96%.

Turning to `COC(=O)C1=C(C#N)NC(C)=C(C(=O)OC(C)C)C1c1cccc([N+](=O)[O-])c1` (configuration not stated), the Potency is 10000 nM (active).

Regarding `CCOC(=O)C1=CC2(CC)CCCN3CCc4c(n1c1ccccc41)C32` (configuration not stated), the Potency was 7940 nM (active).

In the case of `CC1=CCC(C(C)(C)O)CC1` (configuration not stated), the “activity, negative = inhibition” value was 3.33%.

Regarding `CCCCCCCCCCCCCCCC(=O)OCC(COC(=O)CCCCCCCCCCCCCCC)OC(=O)CCCCCCCCCCCCCCC`, the “activity, negative = inhibition” value was 6.96%.

Turning to `IC(I)I`, the “activity, negative = inhibition” value was 4.33%.

For `C[C@]12O[C@H](C[C@]1(O)CO)n1c3ccccc3c3c4c(c5c6ccccc6n2c5c31)CNC4=O`, the Potency is 251 nM (active).

Regarding `COCC(=O)Nc1cc(Sc2ccccc2)ccc1N=C(NC(=O)OC)NC(=O)OC`, the “activity, negative = inhibition” value is -21.2%.

Turning to `CC(=O)Oc1c(C)cc(OCC(O)CNC(C)C)c(C)c1C` (configuration not stated), the “activity, negative = inhibition” value was -8.04%.

Turning to `CCCCC(C)(O)C/C=C/[C@H]1[C@H](O)CC(=O)[C@@H]1CCCCCCC(=O)OC` (some centres not stated), the “activity, negative = inhibition” value was 1.25%.

As to `CCCCCCCCCCCCCC[n+]1ccc(C)cc1`, the Potency was 3980 nM (active).

Regarding `CC(C(=O)O)c1ccc(N2Cc3ccccc3C2=O)cc1` (configuration not stated), the “activity, negative = inhibition” value is 5.9%.

On to `O=C1C(=O)c2ncccc2-c2cccnc21`, for which the Potency is 794 nM (active).

Take `O=C(Nc1cccc(C(F)(F)F)c1)c1cc(Br)cc(Br)c1O`: the Potency is 14100 nM (active).

For `CC1=C(/C=C/C(C)=C/C=C/C(C)=C/C=C/C=C(C)/C=C/C=C(C)/C=C/C2=C(C)CCCC2(C)C)C(C)(C)CCC1`, the “activity, negative = inhibition” value was -20.4%.

In the case of `COC(=O)[C@H]1[C@H]2CC3c4[nH]c5ccccc5c4CCN3C[C@@H]2CC[C@@H]1O` (some centres not stated), the “activity, negative = inhibition” value is 6.32%.

On to `CN=C(NC#N)Nc1ccc(C2=NNC(=O)C[C@@H]2C)cc1`, for which the “activity, negative = inhibition” value was 5.62%.

With `O=C(COc1ccc(Cl)cc1)OCCNC12CC3CC(CC(C3)C1)C2`, the “activity, negative = inhibition” value is -2.77%.

`Nc1c(N=Nc2ccc(-c3ccc(N=Nc4cc(S(=O)(=O)O)c5ccccc5c4N)cc3)cc2)cc(S(=O)(=O)O)c2ccccc12`: the “activity, negative = inhibition” value is 1.87%.

`CO[C@H](C(=O)[C@@H](O)[C@@H](C)O)C1Cc2cc3cc(O[C@H]4C[C@@H](O[C@H]5C[C@@H](O)[C@H](O)[C@@H](C)O5)[C@@H](O)[C@@H](C)O4)c(C)c(O)c3c(O)c2C(=O)[C@H]1O[C@H]1C[C@@H](O[C@H]2C[C@@H](O[C@H]3C[C@](C)(O)[C@H](O)[C@@H](C)O3)[C@H](O)[C@@H](C)O2)[C@H](O)[C@@H](C)O1` (some centres not stated): the Potency was 126 nM (active).

As to `C#CCOc1ccc2c(C)cc(=O)oc2c1`, the “activity, negative = inhibition” value is 6.93%.

Consider `CC(=O)Oc1cc(C)c(OC(C)=O)c2ccccc12`, for which the Potency is 12600 nM (active).

In the case of `CCCCCCCC/C=C\CCCCCCCC(=O)O`, the “activity, negative = inhibition” value is 6.08%.

Regarding `O=S(=O)(O)O`, the “activity, negative = inhibition” value is -0.642%.

Turning to `CO[C@H]1C[C@@H]2CC[C@@H](C)[C@@](O)(O2)C(=O)C(=O)N2CCCC[C@H]2C(=O)O[C@H]([C@H](C)C[C@@H]2CC[C@@H](OCCO)[C@H](OC)C2)CC(=O)[C@H](C)/C=C(\C)[C@@H](O)[C@@H](OC)C(=O)[C@H](C)C[C@H](C)/C=C/C=C/C=C/1C`, the Potency is 1120 nM (active).

With `CC(C)(C)C(=O)OCOC(=O)[C@@H]1N2C(=O)[C@@H](N=CN3CCCCCC3)[C@H]2SC1(C)C`, the “activity, negative = inhibition” value was 6.41% [at 12.8 µM].

For `Nc1c(Br)cc(Br)cc1CNC1CCC(O)CC1` (configuration not stated), the “activity, negative = inhibition” value is -3.81%.

In the case of `CCCCCCCC(=O)O`, the “activity, negative = inhibition” value was 0.808%.

On to `CCCCC/C=C\C/C=C\CCCCCCCC(=O)O`, for which the “activity, negative = inhibition” value was 9.34%.

`CCC(=O)NCCC1CCc2ccc3c(c21)CCO3` (configuration not stated): the “activity, negative = inhibition” value was 5.66%.

As to `CCCCCC(CC)COC(=O)CC(C(=O)OCC(CC)CCCC)S(=O)(=O)O` (configuration not stated), the “activity, negative = inhibition” value was 6.72%.

For the compound `C=CCSSSCC=C`, the “activity, negative = inhibition” value is 3.79%.

The next test has as its system W2. The description is as above. Conditions: P. falciparum in erythrocytes, SYBR Green DNA, 72 h; series mostly up to 28.7 µM; activity, negative = inhibition: at the top concentration. In outline: as §1
Regarding `O=CCCCC=O`, the Potency is 13500 nM (active).

Take `Cc1c(C)c2c(c(C)c1O)CC[C@@](C)(CCC[C@H](C)CCC[C@H](C)CCCC(C)C)O2`: the “activity, negative = inhibition” value is 1.46%.

Take `CCCCCCCCCCCC[n+]1ccc2ccccc2c1`: the Potency was 301 nM (active).

Regarding `O=C(O)c1cc(O)c2c(c1)[O][Bi][O]2`, the “activity, negative = inhibition” value was 3.28%.

In the case of `CCOc1ccc2c(c1)C(C)=CC(C)(C)N2`, the “activity, negative = inhibition” value is -2.51%.

For the compound `CC1=CCC(C(C)(C)O)CC1` (configuration not stated), the “activity, negative = inhibition” value is 4.49%.

As for `CCCCCCCCCCCCCCCC(=O)OCC(COC(=O)CCCCCCCCCCCCCCC)OC(=O)CCCCCCCCCCCCCCC`, the “activity, negative = inhibition” value is 12.9%.

For `IC(I)I`, the “activity, negative = inhibition” value was 2.1%.

For the compound `CCCCC(=O)O[C@]1(C(=O)CO)[C@H](C)C[C@H]2[C@@H]3CCC4=CC(=O)C=C[C@]4(C)[C@@]3(F)[C@@H](O)C[C@@]21C`, the Potency is 13500 nM (active).

For `C[C@]12O[C@H](C[C@]1(O)CO)n1c3ccccc3c3c4c(c5c6ccccc6n2c5c31)CNC4=O`, the Potency was 239 nM (active).

For the compound `CCCCCCCCCCCCCC[n+]1ccc(C)cc1`, the Potency is 1690 nM (active).

As for `CC(C(=O)O)c1ccc(N2Cc3ccccc3C2=O)cc1` (configuration not stated), the “activity, negative = inhibition” value was 14.5%.

In the case of `O=C1C(=O)c2ncccc2-c2cccnc21`, the Potency is 1070 nM (active).

With `CN(C)CCCN1c2ccccc2C(C)(C)c2ccccc21`, the Potency was 4260 nM (active).

Take `O=C(Nc1cccc(C(F)(F)F)c1)c1cc(Br)cc(Br)c1O`: the Potency was 6750 nM (active).

Take `CC1=C(/C=C/C(C)=C/C=C/C(C)=C/C=C/C=C(C)/C=C/C=C(C)/C=C/C2=C(C)CCCC2(C)C)C(C)(C)CCC1`: the “activity, negative = inhibition” value is 10.6%.

As to `Nc1c(N=Nc2ccc(-c3ccc(N=Nc4cc(S(=O)(=O)O)c5ccccc5c4N)cc3)cc2)cc(S(=O)(=O)O)c2ccccc12`, the “activity, negative = inhibition” value was 17.6%.

As to `CO[C@H](C(=O)[C@@H](O)[C@@H](C)O)C1Cc2cc3cc(O[C@H]4C[C@@H](O[C@H]5C[C@@H](O)[C@H](O)[C@@H](C)O5)[C@@H](O)[C@@H](C)O4)c(C)c(O)c3c(O)c2C(=O)[C@H]1O[C@H]1C[C@@H](O[C@H]2C[C@@H](O[C@H]3C[C@](C)(O)[C@H](O)[C@@H](C)O3)[C@H](O)[C@@H](C)O2)[C@H](O)[C@@H](C)O1` (some centres not stated), the Potency is 169 nM (active).

For `CC(=O)Oc1cc(C)c(OC(C)=O)c2ccccc12`, the Potency was 5360 nM (active).

On to `CCCCCCCC/C=C\CCCCCCCC(=O)O`, for which the “activity, negative = inhibition” value was -5.54%.

For the compound `O=S(=O)(O)O`, the “activity, negative = inhibition” value is 3.04%.

On to `CO[C@H]1C[C@@H]2CC[C@@H](C)[C@@](O)(O2)C(=O)C(=O)N2CCCC[C@H]2C(=O)O[C@H]([C@H](C)C[C@@H]2CC[C@@H](OCCO)[C@H](OC)C2)CC(=O)[C@H](C)/C=C(\C)[C@@H](O)[C@@H](OC)C(=O)[C@H](C)C[C@H](C)/C=C/C=C/C=C/1C`, for which the Potency is 757 nM (active).

As for `CCCCCCCC(=O)O`, the “activity, negative = inhibition” value was 6.72%.

For `O=C(O)CCC(=O)C(=O)O`, the “activity, negative = inhibition” value is 2.69%.

Turning to `CCCCC/C=C\C/C=C\CCCCCCCC(=O)O`, the “activity, negative = inhibition” value is -8%.

As to `CCC(=O)NCCC1CCc2ccc3c(c21)CCO3` (configuration not stated), the “activity, negative = inhibition” value was 2.37%.

Regarding `C=CCSSSCC=C`, the “activity, negative = inhibition” value is -2.1%.

The record behind these values is PubChem BioAssay (NCATS).
